Inconclusive results are not listed. Where a call stands in place of a potency, no number is given. A number with no mark means an inactive call. Calls of active or inactive are those of the source. Calls follow the shape of the dose curve; as a rule, active = well fitted cell-killing curve with a large enough effect; inconclusive = small, poorly fitted or top-dose-only effect, or effect the other way; inactive = no such curve, though single readings can be large or run the other way.
Potency is read from the fitted curve at half-maximal effect.

A short description of the experiment: Viability qHTS for spleen associated tyrosine kinase inhibitor (SYKi) naive MV4-11 cells (AID 1963823). Also: nearly all actives have a fitted effect of over 40% in size. The settings on record: MV4-11 AML viability, CellTiter-Glo luminescence, 72 h; series mostly up to 45 µM. The essentials:
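Seeding of 500 SYKi-naive MV4-11 cells per well onto pre-dispensed compounds preceded a 72 hr incubation at 37 C. Luminescent CellTiter-Glo signal, read after 10 min at room temperature, reflected viable cells.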
For `Cc1nc2ccccc2c(-c2ccc3c4c(ccnc24)CCO3)c1[C@H](OC(C)(C)C)C(=O)O`, the Potency result was “inactive”.
`CCN(CC)c1ccc2c(O)c(C=Nc3ccc(CC(=O)O)c(-c4c5c(nc6ccccc46)CCC(C(=O)NN)C5)c3)c(=O)oc2c1` (stereo not given): the Potency is 2.59 µM (active).
As to `CCCOC(c1cc2nccc(C(=O)O)c2[nH]1)c1ccccc1Cl` (stereo not given), the Potency result is “inactive”.
On to `O=C(O)c1ccc(N2C(=O)/C(=C/c3ccc(-c4ccc([N+](=O)[O-])cc4)o3)C=C2c2ccccc2)cc1`, for which the Potency entry was “inactive”.
Same read-out and setting: the entry for `COC(=O)[C@H](O)[C@H]1C(C)(C)[C@H](OC(C)=O)[C@@]2(O)C(=O)[C@]1(C)C1CC[C@]3(C)C(CC(=O)O[C@H]3c3ccoc3)[C@]13O[C@@H]32` (stereo not given in full) is “inactive”; for `Cc1c(C(=O)Nc2ccc(N3CCC(N4CCOCC4)CC3)c(C#N)c2)cnn1-c1ccc(Cl)cc1` it is 0.116 µM (active).
Take `CC(C)(C)c1ccc(NC(=O)N2CCN(c3ncccc3Cl)CC2)cc1`: the Potency is 3.66 µM (active).
Still for that read-out and setting: with `COc1cc(CC(COC2OC(CO)C(O)C(O)C2O)c2cc(/C=C/CO)cc(OC)c2O)ccc1O` (stereo not given) the entry was “inactive”; with `C=CC1(C)C=C2CC[C@H]3[C@@](C)(C(=O)O)CCC[C@]3(C)C2CC1` (stereo not given in full), 1.61 µM (active).
On the same count and under the same terms, the entry for `C=CC(C)(O)CC[C@H]1C(=C)CCC2[C@](C)(C(=O)O)CCC[C@@]21C` (stereo not given in full) is “inactive”; for `CC(/C=C/C1(O)C(C)(C)CC(O)CC1(C)O)OC1OC(CO)C(O)C(O)C1O` (stereo not given) it is “inactive”.
Take `NC(=O)[C@H](Cc1ccccc1)NC(=O)[C@H](CCCN=C(N)N)NC(=O)C12CC3CC(CC(C3)C1)C2`: the viability (% of control) was 88.8% [at 9.25 µM].
Turning to `O=C1NC(=O)C(c2cn(-c3ccccc3)nc2-c2ccc(F)cc2)N1` (stereo not given), the Potency result was “inactive”.
On to `C=C1C(=O)O[C@@H]2/C=C(\C)CC/C=C(\C(=O)O[C@@H]3O[C@H](CO)[C@@H](O)[C@H](O)[C@H]3O)CC[C@@H]12`, for which the Potency entry was “inactive”.
Same read-out and setting: the entry for `CC(=O)C12OC(C)(C)OC1CC1C3CCC4=CC(=O)C=CC4(C)C3(F)C(O)CC12C` (stereo not given) is “inactive”; for `CC(C)=CCCC1(C)Oc2cc3c(c4c2C2C(O4)C(C)(O)CCC21)CN(C(CCC(=O)O)C(=O)O)C3=O` (stereo not given) it is “inactive”; for `CC(CO[C@@H]1O[C@H](COC(=O)/C=C/c2ccc(O)c(O)c2)[C@@H](O)[C@H](O)[C@H]1O)C1(O)COC(=O)C1` (stereo not given in full) it is “inactive”.
Consider `CCC(O)C(C)C1CCC(C(C)C(=O)O)O1` (stereo not given), for which the Potency entry was “inactive”.
Consider `COc1cc(C(=O)OC[C@@]2(O)CO[C@@H](O[C@H]3[C@H](Oc4ccc(C(=O)O)cc4OC)O[C@H](CO)[C@@H](O)[C@@H]3O)[C@@H]2O)ccc1O`, for which the Potency entry was “inactive”.
On the same count and under the same terms, the figure for `C#Cc1cccc(Nc2nc3cc(C(=O)O)ccc3c3cncnc23)c1` is 5.17 µM (active); for `CC(=O)N[C@H]1[C@H](O[C@H]2CC[C@@]3(C)C(CC[C@]4(C)C3CC=C3C5CC(C)(C)CC[C@]5(C(=O)O)C(O)C[C@]34C)C2(C)C)O[C@H](CO[C@@H]2O[C@H](C)[C@H](O)[C@H](O)[C@H]2O[C@@H]2OC[C@@H](O)[C@H](O)[C@H]2O)[C@@H](O)[C@@H]1O` (stereo not given in full) it is 3.48 µM (active).
Regarding `COc1ccc(C2(O)c3c(ccc4c3OC(C)(CCC=C(C)C)C=C4)NC(=O)C2OC)cc1` (stereo not given), the Potency result is “inactive”.
For the molecule `C=CC1(C)CC2CCC3C(C)(C(=O)O)CCCC3(C)C2=CC1=O` (stereo not given), the Potency result was “inactive”.
For `O=C(O)c1cc(-c2c(-c3ccccc3)nn3ccccc23)n[nH]c1=O`, the Potency result was “inactive”.
As to `CC[C@@H](O)C[C@@H]1C(C)=C[C@@H]2CCCC[C@@H]2[C@@]1(C)C(=O)O`, the Potency entry was “inactive”.
Take `Cc1cc(CO)c(O)c(C(=O)CC2CC(=O)NC(=O)C2)c1`: the Potency entry is “inactive”.
Still for that read-out and setting: with `OC[C@@]1(O)CO[C@@H](OC[C@H]2O[C@@H](Oc3c[nH]c4ccccc34)[C@H](O)[C@@H](O)[C@@H]2O)[C@@H]1O` the entry was “inactive”.
As for `Cn1cc(-c2ccc(-c3cncc(Cl)c3N3CCC4(CCNC4=O)CC3)cc2)cn1`, the Potency was 5.25 µM (active).
Same read-out and setting: the figure for `CC(=O)O[C@H]1CC2C(COC(=O)CC(C)C)=CO[C@@H](OC(=O)CC(C)C)C2[C@]12CO2` (stereo not given in full) is 1.42 µM (active).
For `C[C@@H]1O[C@@H](O[C@@H]2[C@@H](O)[C@@H](O)[C@H](O[C@@H]3[C@@H](O)[C@@H](O[C@]4(CO)O[C@H](CO)[C@@H](O)[C@@H]4OC(=O)/C=C/c4ccc(O)cc4)O[C@H](CO)[C@H]3OC(=O)/C=C/c3ccc(O)cc3)O[C@H]2C)[C@H](O)[C@H](O)[C@H]1O`, the viability (% of control) is 81.6% [at 9.25 µM].
On to `Cc1c(-c2cnccn2)ssc1=S`, for which the Potency was 4.17 µM (active).
On to `CN[C@H](C(=O)N[C@H](C(=O)N(C)[C@H](/C=C(\C)C(=O)O)C(C)C)C(C)(C)C)C(C)(C)c1ccccc1`, for which the Potency result is “inactive”.
For the molecule `CC1=CCC2C(C)(CO)CCCC2(C)C1CC12OC1C(O)C(CO)=CC2O` (stereo not given), the Potency entry was “inactive”.
As for `COC(=O)C1C(c2ccc(O)cc2)C(C(=O)O)C1c1ccc(O)cc1` (stereo not given), the Potency result was “inactive”.
On the same count and under the same terms, the figure for `CCOC(=O)[C@H](CCc1ccccc1)N[C@@H](C)C(=O)N1C2CCCCC2C[C@H]1C(=O)O` (stereo not given in full) is 16.4 µM (active); for `COc1cc(/C=C/C(=O)OC[C@H]2O[C@@H](OC3OC=C(C(=O)O)C4C(O)CC(C)(O)C34)[C@H](O)[C@@H](O)[C@@H]2O)cc(OC)c1O` (stereo not given in full) it is “inactive”.
On the same count and under the same terms, the entry for `COc1cc(C2Oc3c(OC)cc(CCCO)cc3C2CO)ccc1O` (stereo not given) is “inactive”; for `NS(=O)(=O)c1ccc(N2CCN(CC[C@@H]3OCCc4ccccc43)CC2)cc1` it is 11.6 µM (active); for `CC1=CC(=O)C2C(C)(C)CC(O)CC2(C)C1CO` (stereo not given) it is “inactive”.
For `C=CC1(C)CC(O)C2(CCC3C(C)(C(=O)O)CCCC3(C)C2=O)C1` (stereo not given), the Potency result was “inactive”.
